Pf growth 48h = P. falciparum growth inhibition at 48 hours (one generation) | P. falciparum luciferase growth in erythrocytes, 48 h | Potency, µM (top dose mostly 28.7 µM), for the others: at the top dose activity change, negative = inhibition, most hits filed as inhibitors | hit rate 5.9% among 310,000 | AID 504832; note: potency is the fitted concentration of half-maximal effect; % is set by controls: 0 for no effect and ±100 for the full control effect
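Growth was read as firefly luciferase luminescence after a 48 h, 37 C, 5% CO2 exposure of compounds to reporter-bearing P. falciparum cultures (0.1% parasitemia, 2% hematocrit final) in Albumax-supplemented RPMI 1640.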
Pf growth 96h = inhibits malaria parasite growth, 96 h. hit rate 6.9% among 320,000. AID 504834. P. falciparum luciferase reporter growth, 96 h. Potency, µM (series often up to 28.7 µM), for the others: at the highest dose activity change, negative = inhibition, usual class: inhibitors; note: potency is the fitted concentration of half-maximal effect; % is set by controls: 0 for no effect and ±100 for the full control effect
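Luminescence readout: decreased luciferase signal marks inhibited growth of reporter-expressing P. falciparum in infected red cells (2% hematocrit, 0.05% parasitemia final), exposed to compound two generations (96 h, 37 C, 5% CO2).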
Shiga toxin inh = Shiga toxin inhibition; Vero cells, Shiga toxin protein synthesis inhibition reporter; inhibition, % at 38.7 µM; hit rate 9.2% among 290,000; AID 2315; in the data active = inhibition mostly above about 28%, no sharp cut-off; inactive = mostly below about 43%; note: 0% is about no effect
LmPK inhibitor = inhibitors of Leishmania mexicana pyruvate kinase; AID 1721; purified LmPK, Kinase-Glo ATP luminescence, 1 h; hit rate 0.37% among 290,000; Potency, µM (series often up to 57.5 µM), for inactives: at the highest dose activity change, negative = inhibition, most hits filed as inhibitors; note: potency is the fitted concentration of half-maximal effect; % is set by controls: 0 for no effect and ±100 for the full control effect
Target sequence (Q27686 whole entry, looked up): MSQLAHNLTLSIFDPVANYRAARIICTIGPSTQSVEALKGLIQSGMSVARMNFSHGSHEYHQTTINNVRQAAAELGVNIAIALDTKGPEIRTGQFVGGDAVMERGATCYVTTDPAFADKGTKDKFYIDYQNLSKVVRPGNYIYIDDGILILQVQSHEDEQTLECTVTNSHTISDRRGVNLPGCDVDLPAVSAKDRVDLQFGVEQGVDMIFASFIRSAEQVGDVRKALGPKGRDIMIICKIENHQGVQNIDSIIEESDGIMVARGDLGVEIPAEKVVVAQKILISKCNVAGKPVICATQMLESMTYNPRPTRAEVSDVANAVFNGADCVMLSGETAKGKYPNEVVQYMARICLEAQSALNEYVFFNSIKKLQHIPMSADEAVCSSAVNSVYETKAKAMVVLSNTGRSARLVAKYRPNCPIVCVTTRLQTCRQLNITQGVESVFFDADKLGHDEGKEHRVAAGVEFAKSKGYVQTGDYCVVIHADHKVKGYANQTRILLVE
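Purified LmPK (0.1 nM) converted ADP (0.1 mM) to ATP with PEP (0.5 mM) in imidazole buffer pH 7.2 with KCl and MgCl2, 1 h at room temperature. ATP was read by Kinase-Glo luminescence; data normalized to uninhibited and no-enzyme controls.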
Cycloheximide cs = counter-screen for Shiga toxin inhibitors: cycloheximide protein synthesis inhibition; AID 2314; hit rate 12% among 300,000; max response, %; cell reporter, cycloheximide protein synthesis inhibition counterscreen; in the data active = max response mostly above about 13%, no sharp cut-off; inactive = mostly below about 14%; note: read at 38.3 µM for the half of the compounds with a filed dose; 0% is about no effect
Numbers without * were called inactive; ? = inconclusive; / = not tested or not shown; + = active, no number; [ ] = another dose, or the depositor's remark. Sampled rows, rich in hits. Any-hit rate of the full collection: about 22%. Unless noted, calls come from the whole dose curve; as a rule, active = well fitted inhibition curve with a large enough effect; inconclusive = small, poorly fitted or top-dose-only effect, or another doubt; inactive = no such curve, though single readings can be large or run the other way.

SMILES | Pf growth 48h | Pf growth 96h | Shiga toxin inh | LmPK inhibitor | Cycloheximide cs
O=C(Nc1ccccc1)Nc1ccc2ncoc2c1 | 55% | 58% | 64* | -22% | 42*
O=C1Nc2ccccc2N2CCCC12 (stereo not drawn) | ? | ? | -20 | -2% | -2
COc1ccc(NC2CCCN(C(=O)CCCn3cncn3)C2)cc1OC (stereo not drawn) | -4% | 2.6µM* | 1 | 1% | -4
Cc1cc(N(C)C)c(C#N)c(NCc2ccccc2)n1 | 2% | ? | 22 | 1% | -4
C=CCn1c(-c2ccc(OC)cc2)nc2nc3ccccc3nc21 | -23% | / | 30 | -1% | 37*
COc1ccc(NC2=CC(=O)N(C)C2=O)cc1 | 87% | 72% | + | -1% | 21
O=C(NCC1CCCN(C(=O)c2cscn2)C1)c1ccccc1Cl (stereo not drawn) | -5% | -18% | 30* | -6% | 25*
O=C(N/N=C/c1ccc(O)c(O)c1)N/N=C/c1ccc(O)c(O)c1 | ? | -3% | 47 | 0% | 13
CN(C)S(=O)(=O)c1ccc(C(=O)Nc2ccc3ncccc3c2)cc1 | 4% | ? | 41* | -2% | 32*
Cc1noc(C)c1COc1ccc(C(=O)OC(C)C(=O)Nc2ccc(S(=O)(=O)N3CCOCC3)cc2)cc1 (stereo not drawn) | ? | -7% | 3 | 1% | -4
COc1ccc(Oc2nc(OC)cc(OC)n2)cc1 | 27% | -16% | -11 | -5% | 1
CCCC[n+]1ccc(-c2nc3ccc([N+](=O)[O-])cc3[nH]2)cc1 | ? | ? | 6 | 1% | 7
COc1cccc(N(C(=O)Cn2nnc(-c3ccc(C)cc3)n2)C(C(=O)NC(C)(C)C)c2c[nH]c3ccccc23)c1 (stereo not drawn) | 12µM* | 2.3µM* | -7 | 0% | -1
N#Cc1c(N2CCN(C(=O)c3ccccc3)CC2)nc(-c2ccccc2)c2c1CCCC2 | / | 13µM* | -7 | -3% | -1
Cc1nc2c(C#N)c[nH]n2c(=O)c1CCO | 12% | 36% | 24 | -3% | 3
Cc1nnc(NC(=O)C2CCN(S(=O)(=O)c3ccc(F)c(Cl)c3)CC2)o1 | 6.6µM* | 15µM* | / | / | /
Cc1nn2c(=O)cc(CSCC(=O)Nc3ccccc3Cl)nc2s1 | 9% | 12µM* | -10 | -12% | -11
S=c1[nH]nc(-c2cccnc2)n1Cc1ccccc1 | -4% | ? | -5 | ? | -3
COc1cc(C(CCN2CCOCC2)c2c(OC)cc(OC)c3ccc(=O)oc23)cc(OC)c1OC (stereo not drawn) | / | / | -16 | / | -4
CC[N+]12CCC(CC1)C(=C(c1ccccc1)c1ccccc1)C2 | 27% | ? | 2 | 0% | -2
CSc1nnc(-c2ccc(NC(N)=S)cc2)o1 | 8% | 11% | 22 | -7% | 14*
Cc1ccnc(NC(=O)C2COc3ccccc3O2)c1 (stereo not drawn) | 211% | 207% | 56* | -14% | 65*
CC1CCCC/C1=N/Nc1ccc([N+](=O)[O-])cc1[N+](=O)[O-] (stereo not drawn) | / | 237% | 30 | -13% | -5
COCCN=C1Sc2nc3ccc(C)cc3cc2CN1Cc1cccs1 | 0% | ? | 36* | 5% | 12*
CN(C)C(=S)NC(=NCc1ccc([N+](=O)[O-])cc1)c1ccccc1 | ? | 33% | 16 | 5% | -4
SMILES | Pf growth 48h | Pf growth 96h | Shiga toxin inh | LmPK inhibitor | Cycloheximide cs
Nc1ccc(C(=O)N/N=C\c2ccc(OC(=O)c3ccccc3Cl)cc2)cc1 | 34% | 15% | 21 | 9% | 38*
COc1ccc(C(CNC(=O)Cc2ccc(Cl)c(Cl)c2)N2CCCCC2)cc1 (stereo not drawn) | ? | 2.1µM* | -4 | -3% | -1
CC(C)(CNC(=O)c1cccc(NS(=O)(=O)c2ccc(Br)cc2)c1)N1CCOCC1 | -1% | 0% | -34 | -7% | -1
C(=N\Nc1ncnc2nc[nH]c12)/c1cccs1 | 101% | 270% | 111* | -25% | 41*
CCOC(=O)C1CCCN(C(=O)CN2C(=O)/C(=C/c3ccc(OC)cc3)Oc3ccccc32)C1 (stereo not drawn) | ? | -17% | 29* | 0% | 9
COc1ccc(-c2ncc3ccccn23)cc1OC | ? | 0% | 10 | -1% | 24*
CCCn1cc(S(=O)(=O)c2ccc(C)cc2)c(=O)c2cc(OC)c(OC)cc21 | -15% | ? | -1 | 0% | -4
Cc1c(C(=O)O)sc2[nH]c(=O)n(Cc3ccccc3)c(=O)c12 | 13% | 25% | -5 | -1% | 0
S=C(NCC1CCCO1)NC1CCCCC1 (stereo not drawn) | 19% | 2% | -2 | -4% | 7
O=C(NCC(=O)N(c1ccc2c(c1)OCCO2)C(C(=O)NC1CCCC1)c1ccco1)c1ccco1 (stereo not drawn) | ? | 0.83µM* | 9 | -7% | 5
CCOC(=O)C1CCN(Cc2cccc(OC)c2)CC1 | / | 9% | -9 | 7% | -3
COCCNC(=O)C(c1ccc(C)o1)N(C(=O)C(=O)NC1CCCCC1)c1ccc(F)cc1 (stereo not drawn) | -18% | -14% | -17 | 3% | -2
Cc1ccc(S(=O)(=O)N(C)C)cc1NC(=O)c1cc(=O)c2ccccc2o1 | -1% | 7% | 3 | 2% | 3
CCOCCCNC(=O)C(c1ccc(Cl)cc1)N(Cc1cccs1)C(=O)CNC(C)=O (stereo not drawn) | 29% | -8% | -12 | -1% | -3
COc1cc(/C=N/NC(=O)c2nc(C)cc(C)n2)ccc1O | 14% | / | 48 | -4% | 17*
CC1C(=O)NN=C1C(=O)N/N=C\c1ccc(O)cc1O (stereo not drawn) | ? | 24% | 30 | ? | 24*
O=[N+]([O-])c1ccc2nc(C(O)C(O)c3nc4ccc([N+](=O)[O-])cc4[nH]3)[nH]c2c1 (stereo not drawn) | 3% | ? | / | 15% | 22*
Cc1ccc(S(=O)(=O)NCc2cccnc2)cc1C | 4% | 20% | -8 | -2% | -4
COc1ccc(NC(=O)Nc2ccc(CC(=O)O)cc2)cc1 | 17% | -2% | -20 | -4% | 1
C=CCn1c(CCCOc2ccc(Cl)cc2Cl)n[nH]c1=S | 1% | ? | 54* | -7% | 19*
COc1ccccc1C(=O)NCC(=O)NNc1ncnc(N)c1[N+](=O)[O-] | 15% | ? | 34 | -2% | 23
COc1ccccc1NS(=O)(=O)c1cc(C(=O)NCCN2CCOCC2)ccc1Cl | 8% | 10µM* | -15 | 1% | -2
COC(=O)C1=C(c2cccc(C#N)c2)C[C@@H]2CC[C@H]1N2C(=O)NC1CCCCC1 | ? | -29% | / | / | /
O=c1ccc(-c2nc3cc(Cl)ccc3n2Cc2ccccc2)c[nH]1 | ? | 9.3µM* | 1 | 8% | -4
O=C(O)c1ccc(N/N=C/c2ccc(OC(=O)c3ccccc3Cl)cc2)cc1 | 41% | 158% | 19 | 1% | 21*
COc1ccc(NC(=S)Nc2ccc3nccnc3c2)cc1 | 44% | ? | 54* | 1% | 31*
Oc1ccc(-c2cn3c(n2)SCC3)cc1 | / | 7% | 20 | -3% | 13
O=c1c2c(-c3cccc([N+](=O)[O-])c3)ccnc2[nH]n1-c1ccccc1 | 14% | 0% | -5 | 0% | -1
